CHX counter: counter-screen for Shiga toxin inhibitors: cycloheximide protein synthesis inhibition | cell reporter, cycloheximide protein synthesis inhibition counterscreen | max response, % | actives 12% (n = 300,000); in the data active = max response mostly above about 13%, no sharp cut-off; inactive = mostly below about 14%; note: read at 38.3 µM for the half of the compounds with a filed dose
Shiga toxin inh: inhibitors of Shiga toxin in Vero cells. inhibition, % at 38.7 µM. actives 9.2% (n = 290,000). Vero cells, Shiga toxin protein synthesis inhibition reporter; in the data active = inhibition mostly above about 28%, no sharp cut-off; inactive = mostly below about 43%
SARS PLpro yeast: blocks SARS-CoV papain-like protease in a yeast assay | S. cerevisiae expressing SARS-CoV PLpro, growth rescue | Potency, µM (series often up to 32.9 µM), hits mostly activators | actives 0.19% (n = 330,000) | AID 485353; note: nearly all actives have a fitted effect of over 55% in size
NS1 function inh: influenza NS1 inhibition; Potency, µM (series often up to 46.1 µM); actives 0.4% (n = 270,000); note: actives are rising curves; nearly all actives have a fitted effect of over 50% in size
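OD600 was taken as the measure of yeast growth restored by compound in an NS1-expressing S. cerevisiae strain. Cells had been washed out of glucose medium and diluted 1:100 into galactose -URA medium, pH 6.0.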
Of the large screens only hits and unclear results are named; the others gave an inactive call. Shown are actives, neighbours in structure and some others; about 12% of the full set was active somewhere. Unless noted, calls come from the whole dose curve.

CCOC(CC(=O)NNC(=O)c1c(-c2ccccc2Cl)noc1C)OCC	none
CSCC[C@H](NC(=O)[C@@H]1CCCN1C(=O)[C@H](CCCN=C(N)N)NC(=O)[C@H](CC(C)C)NC(=O)[C@@H]1CCCN1C(=O)[C@@H](NC(=O)[C@@H](N)CCC(N)=O)C(C)C)C(=O)N[C@H](C(=O)N[C@@H](Cc1ccc(O)cc1)C(=O)N[C@@H](CCCCN)C(=O)O)[C@@H](C)O	none (no result: SARS PLpro yeast, NS1 function inh)
COC(=O)CC1COc2ccccc2N1C(=O)c1ccc(C(C)(C)C)cc1 (centres undefined)	none
CC(C)(C)S(=O)(=O)c1cnc(N2CCOCC2)nc1N	none
N/C(=N\N=C\c1ccc([N+](=O)[O-])cc1)c1nonc1N	CHX counter 51, Shiga toxin inh 91
COc1ccccc1-c1nc(-c2ccccn2)no1	none
O=C(Nc1ccc2c(c1)OCCO2)C(=S)NCc1ccccc1	CHX counter 49.3, Shiga toxin inh 81.8 (no result: NS1 function inh)
N#Cc1c(NC(=O)C2CC(c3c(F)cccc3Cl)=NO2)sc2c1CCC2 (centres undefined)	CHX counter 23, Shiga toxin inh 36
O=C(NN=C1CCCCCCCCCCC1)c1cccnc1	none (no result: NS1 function inh)
O=C(NCC1CCOCC1)c1cc(COc2cccc(C(F)(F)F)c2)on1	none
CCOc1ccccc1NC(=O)Nc1ccc2c(c1)OCO2	CHX counter 37, Shiga toxin inh 38
O=C(/C=C/c1ccccc1)Nc1cccc(C(=O)O)c1	CHX counter 34.7, Shiga toxin inh 23.5
Cc1ccc2sc(NC(=O)CSc3nc(C)cc(C)c3C#N)nc2c1	CHX counter 47, Shiga toxin inh 78
Cc1cc(N)n(-c2ccccn2)n1	CHX counter 17, Shiga toxin inh 72
NC(=O)c1cc([N+](=O)[O-])ccc1NCCN1C(=O)c2ccccc2C1=O	CHX counter 23.4, Shiga toxin inh 65.3 (no result: NS1 function inh)
CCN(CC)CCN1C(=O)c2oc3ccccc3c(=O)c2C1c1ccccc1 (centres undefined)	CHX counter 35
NC(=O)[C@@H]1CCNc2c(I)cc([N+](=O)[O-])cc2C(=O)N[C@@H](CO)C(=O)N[C@@H](Cc2ccc(O)cc2)C(=O)N1	NS1 function inh 11µM
CC(C)(C)NC(=O)C(c1c[nH]c2ccccc12)N(C(=O)Cn1nnc(-c2ccc(Cl)cc2)n1)c1ccccc1F (centres undefined)	NS1 function inh inconclusive
Cc1ccc(C(C)NC(=S)NCc2ccc(F)cc2)c(C)c1 (centres undefined)	none
COc1ccc(/C=C/C(=O)Oc2cccc(/C=N/NC(=O)COc3c(C)cccc3C)c2)cc1	CHX counter 53, Shiga toxin inh 105
CC(OC(=O)CCCSc1nc2ccccc2s1)C(=O)NC(N)=O (centres undefined)	none (no result: NS1 function inh)
COc1ccc(-n2c(C)cc(C(=O)CN3C(=O)c4ccccc4C3=O)c2C)cc1	CHX counter 20.4
O=C(N/N=C/c1cn[nH]c1-c1ccccc1)c1ccco1	CHX counter 26, Shiga toxin inh 72
COc1ccccc1C(=O)Oc1ccc(C(C)C)cc1	CHX counter 34.6, Shiga toxin inh 83.8
CCN(CC)S(=O)(=O)c1cc(NC(=O)C(C)OC(=O)c2[nH]c(C)c(C(C)=O)c2C)ccc1C (centres undefined)	none
COc1ccccc1C(=O)NNC(=O)c1ccc(C)cc1	CHX counter 20
CCOC(=O)c1c(C)[nH]c(N=Nc2cc(C(=O)O)cc(C(=O)O)c2)c1C	none
O=C(O)c1ccc(N/N=C/c2ccc(-c3ccc(Br)cc3)o2)cc1	CHX counter 27, Shiga toxin inh 39
CC(=O)N1CCN(C(=S)c2ccc(-c3ccc(Cl)cc3)o2)CC1	none
N/C(=N\OC(=O)c1cccs1)c1cccc([N+](=O)[O-])c1	CHX counter 36, Shiga toxin inh 85 (no result: NS1 function inh)
O=C(COC(=O)c1cc(=O)[nH]c2ccccc12)Nc1ccc(F)cc1	none (no result: CHX counter, Shiga toxin inh, NS1 function inh)
CCCCOC(=O)CSc1nc2c(cc1C#N)C(=O)CC(C)(C)C2	CHX counter 47, Shiga toxin inh active
O=C(NCCc1ccccc1)c1ccccc1[N+](=O)[O-]	CHX counter 22.5, Shiga toxin inh 43.8
O=C(c1cc(-c2ccc(F)cc2)on1)N1CCCC1	CHX counter 50, Shiga toxin inh 66
CCN1/C(=C/C(=O)c2ccco2)Sc2ccccc21	CHX counter 24
CCCCc1ccc(NC(=O)CC(C)=O)cc1	none
Cn1c(C23CC4CC(CC(C4)C2)C3)n[nH]c1=S	SARS PLpro yeast 13µM
CC(=O)Nc1ccc(NC(=O)c2c([N+](=O)[O-])cnn2C)cc1	none (no result: Shiga toxin inh)
COc1cc(OC)c(-c2c3cc(O)c(=O)cc-3oc3cc(O)c(O)cc23)cc1OC	SARS PLpro yeast 3.2µM
COc1ccc(CNC(=O)CC23CC4CC(CC(C4)C2)C3)cc1	none
COc1ccc2nc(NC(=O)c3cnccn3)sc2c1	CHX counter 31, Shiga toxin inh 119
Cc1nn(C(C)C(=O)Nc2ccc3c(c2)OCO3)c(C)c1[N+](=O)[O-] (centres undefined)	none
CC(C)Cn1c(C23CC4CC(CC(C4)C2)C3)n[nH]c1=S	none
CC1(C)NC(=O)N(CC(=O)N2CCN(S(=O)(=O)c3ccccc3C(F)(F)F)CC2)C1=O	none (no result: CHX counter, Shiga toxin inh, NS1 function inh)
c1ccc2oc(-c3ccn[nH]3)cc2c1	CHX counter 39, Shiga toxin inh 90
O=C(OCC(=O)N1CCCc2ccccc21)c1c(F)cccc1F	none (no result: CHX counter, Shiga toxin inh, NS1 function inh)
Cc1cc(-n2c(C)cc(C(=O)CSc3ccc4c(c3)OCCO4)c2C)no1	none
Cc1ccc(S(=O)(=O)NNC(=O)CCC(=O)Nc2ccccc2Cl)cc1	none
CC1CCN(C(=O)COC(=O)c2nn(C)c(=O)c3ccccc23)CC1	none
COc1cc(C(=O)Nc2nnc(-c3sccc3C)s2)cc(OC)c1OC	none
O=C(Cc1ccc(F)cc1)Nc1ccc(S(=O)(=O)N2CCCCC2)cc1	none
O=C(CSc1nnc(-c2ccncc2)o1)c1cccc([N+](=O)[O-])c1	none
O=C(Nc1ccc(N2CCCCC2)cc1)c1ccc2ccccc2n1	CHX counter 29, Shiga toxin inh 78
CC(=O)Nc1ccc(NC(=O)Nc2ccccc2)cc1	CHX counter 25.3, Shiga toxin inh 64.1
CN1CCN(c2cnn(-c3ccccc3)c(=O)c2Br)CC1	CHX counter 29.4, Shiga toxin inh 52.7 (no result: NS1 function inh)
CC(=O)c1cccc(NC(=O)CNC(=O)Cc2ccccc2)c1	none
CC(=O)c1ccc(OCc2ncc(C(F)(F)F)cc2Cl)cc1	CHX counter 36, Shiga toxin inh 76
O=C(COc1ccc(Br)cc1Cl)NC(=S)Nc1ccccn1	CHX counter 76, Shiga toxin inh 115
COc1ccc(NC(=O)N2CCCc3ccccc32)c(OC)c1	CHX counter 17
CSc1nnc(-c2ccc(NC(N)=S)cc2)o1	CHX counter 14
COC(=O)c1ccc(OCCCCN(C)Cc2ccccc2)cc1	none (no result: Shiga toxin inh)
COc1ccc(CCN2CCCC(CN(C)C(=O)c3ccoc3)C2)cc1 (centres undefined)	CHX counter 52, Shiga toxin inh 142
Cc1cccc(NC(=O)[C@@H](NC(=O)[C@@H]2Cc3ccccc3CN2)C(C)C)c1	none
Oc1ccc(CN2CCc3ccccc3C2)c2cccnc12	none (no result: SARS PLpro yeast)
Cc1ccc(OCC(=O)O/N=C(\N)c2ccncc2)c(C)c1	CHX counter 32.8, Shiga toxin inh 113.6
COc1ccc(Cc2nc3ccc(C(=O)NCCCSC)cc3o2)cc1OC	CHX counter 45, Shiga toxin inh 39
Cc1c(/C(O)=C2/C(=O)C(=O)N(CCN3CCOCC3)C2c2ccccn2)cnn1-c1ccccc1 (centres undefined)	CHX counter 28, Shiga toxin inh 50
COc1cccc(NC(=O)CSc2ccccn2)c1	CHX counter 62, Shiga toxin inh 70

Compound activity as filed in PubChem.
